# Reference: PubChem BioAssay (EPA / NIEHS)
# Results filed as inconclusive are left out. Calls of active or inactive are those of the source. How the source made its calls: active means hit-call score of the fitted dose curve at least 0.9, where 1 is the maximum; inconclusive means response in the unintended direction; inactive means score below 0.9.
# How the values were obtained:
# [1] = Tanguay_ZF_120hpf_ActivityScore_legacy: (Legacy) Oregon State University Tanguay Lab 120 Hour Post-fertilization zebrafish Assay Score for Activity (AID 2283742);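 on AC50: dechorionated Tropical 5D wild-type zebrafish embryos held singly per well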
# How it was run: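 Binary scoring of mortality and morphology by brightfield at 24 and 120 hpf, summarised into one activity score from 18 components relative to DMSO. Wild-type Tropical 5D zebrafish, chorion removed at 4 hpf, static exposure 6–120 hpf, 28 °C.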
# [2] = ACEA_AR_agonist_AUC_viability: ACEA Biosciences xCELLigence Real-Time Cell Analysis on Androgen Receptor Agonism for Viability (AID 2283775);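 on AC50: viability read 80 hours after compound addition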
# How it was run: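 Viability endpoint from xCELLigence impedance in 22Rv1 prostate cells at 80 h. Eight-point series, 100 uM maximum final.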
# [3] = ACEA_AR_antagonist_AUC_viability: ACEA Biosciences xCELLigence Real-Time Cell Analysis on Androgen Receptor Antagonism for Viability (AID 2283776);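 further: area under impedance growth curve at 80 h after dosing as viability; hits lower the growth signal relative to DMSO meaning cytotoxicity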
# How it was run: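 22Rv1 human prostate cancer cells were seeded on electrode plates, monitored overnight, then exposed to eight 1:4 dilutions from 100 uM final. Impedance-based growth kinetics at 80 h gave an AUC viability endpoint normalized to DMSO.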
# [4] = target: Luciferin 4-monooxygenase (Photinus pyralis) (UniProt P08659); assay: CCTE_Simmons_QuantiLum_inhib_2: CCTE's Firefly Luciferase Inhibition Assay, Simmons Lab (AID 2283767)
# How it was run: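 Cell-free QuantiLum luciferase, 5 ng/well; compounds 5 nM–87.5 uM final, 8 conc, 0.5% DMSO; 30 min, 37C, dark. Detection reagent (150 uM D-luciferin, 147 uM dATP, CoA, DTT, pH 7.8 final) injected per well, kinetic luminescence. Triplicate biological replicates.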
# [5] = tested on: zebrafish Androgen Receptor (AR), gene 100005148; assay: ATG_zfAR_XSP1: Attagene TRANS-FACTORIAL Multi-Species (XSP1) HepG2 Assay for zebrafish Androgen Receptor (AR) (AID 2283771)
# How it was run: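 Gain-of-signal versus DMSO was measured as reporter transcripts quantified by RT-PCR, fluorescent labelling and capillary electrophoresis after 24 h chemical exposure. The cells were HepG2 expressing a chimeric zebrafish AR-GAL4, co-stimulated with 3 nM 6-alpha-fluorotestosterone.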
# [6] = target: zebrafish Estrogen Receptor (ESR1), esr1 (gene 259252) (UniProt P57717); assay: ATG_zfER1_XSP1: Attagene TRANS-FACTORIAL Multi-Species (XSP1) HepG2 Assay for zebrafish Estrogen Receptor (ESR1) (AID 2283772)
# How it was run: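 Transfect HepG2 with GAL4-UAS multi-reporter constructs; treat 24 h (medium carries 3 nM 6-alpha-fluorotestosterone); extract RNA, reverse-transcribe, PCR-amplify, FAM-label, digest with HpaI; resolve by capillary electrophoresis and compare against DMSO baseline.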
# [7] = tested on: zebrafish Estrogen Receptor (ESR2B), gene 317733; assay: ATG_zfER2b_XSP1: Attagene TRANS-FACTORIAL Multi-Species (XSP1) HepG2 Assay for zebrafish Estrogen Receptor (ESR2B) (AID 2283773)
# How it was run: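 Medium contained 3 nM 6-alpha-fluorotestosterone. Reporter mRNA induction by exogenous zebrafish ER2b-Gal4 chimera was read 24 h post-dose in transiently transfected HepG2 cells, using RT-PCR, fluorescent labelling, HpaI digestion and capillary electrophoresis.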
# [8] = tested on: frog Estrogen Receptor (ESR2), gene 100174814; assay: ATG_frER2_XSP1: Attagene TRANS-FACTORIAL Multi-Species (XSP1) HepG2 Assay for frog Estrogen Receptor (ESR2) (AID 2283774)
# How it was run: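 Reporter mRNA from a multiplexed TRANS system, measured by RT-PCR with fluorescent labelling and capillary electrophoresis, 24 hours after chemical exposure. Human HepG2 liver cells carried exogenous frog ER-Gal4 chimera; medium included 3 nM 6-alpha-fluorotestosterone; increases versus DMSO analysed.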
# [9] = tested on: frog Estrogen Receptor (ESR1), gene 398734; assay: ATG_frER1_XSP1: Attagene TRANS-FACTORIAL Multi-Species (XSP1) HepG2 Assay for frog Estrogen Receptor (ESR1) (AID 2283777)
# How it was run: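 HepG2 cells transiently transfected with GAL4-UAS reporter units and frog ER–Gal4 chimera were dosed for 24 h with 3 nM 6-alpha-fluorotestosterone present. Reporter mRNA was measured by RT-PCR and capillary electrophoresis; gain of signal fitted versus DMSO.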
# [10] = tested on: zebrafish Estrogen Receptor (ESR2A), gene 317734; assay: ATG_zfER2a_XSP1: Attagene TRANS-FACTORIAL Multi-Species (XSP1) HepG2 Assay for zebrafish Estrogen Receptor (ESR2A) (AID 2283778)
# How it was run: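 Reporter transcripts were quantified by RT-PCR, 6-FAM labelling, HpaI digestion and capillary electrophoresis after 24 h dosing. The cells were HepG2 transiently carrying a zebrafish ER2a–Gal4 construct plus multiplexed UAS reporters; medium contained 3 nM 6-alpha-fluorotestosterone.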
# [11] = target: chicken Estrogen Receptor (ESR1), ESR1 (gene 396099) (UniProt P06212); assay: ATG_chERa_XSP1: Attagene TRANS-FACTORIAL Multi-Species (XSP1) HepG2 Assay for chicken Estrogen Receptor (ESR1) (AID 2283779)
# How it was run: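 Trans-activation of an exogenous chicken ERα–Gal4 chimera read as reporter transcript (RT-PCR, fluorescent labeling, capillary electrophoresis) after 24 h compound exposure of transfected HepG2; medium held 3 nM 6-alpha-fluorotestosterone. Positive-direction fit against DMSO.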
# [12] = target: Estrogen receptor (Homo sapiens) (UniProt P03372); assay: ATG_hERa_XSP1: Attagene TRANS-FACTORIAL Multi-Species (XSP1) HepG2 Assay for human Estrogen Receptor (ESR1) (AID 2283780)
# How it was run: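 Reporter transcripts from multiplexed GAL4-UAS units driven by NR-Gal4 chimeras in transiently transfected HepG2 were measured by RT-PCR with capillary electrophoresis 24 h post-dose, with 3 nM 6-alpha-fluorotestosterone present; gain-of-signal relative to DMSO.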
# Chain of Luciferin 4-monooxygenase (Photinus pyralis) (P08659 whole entry, looked up): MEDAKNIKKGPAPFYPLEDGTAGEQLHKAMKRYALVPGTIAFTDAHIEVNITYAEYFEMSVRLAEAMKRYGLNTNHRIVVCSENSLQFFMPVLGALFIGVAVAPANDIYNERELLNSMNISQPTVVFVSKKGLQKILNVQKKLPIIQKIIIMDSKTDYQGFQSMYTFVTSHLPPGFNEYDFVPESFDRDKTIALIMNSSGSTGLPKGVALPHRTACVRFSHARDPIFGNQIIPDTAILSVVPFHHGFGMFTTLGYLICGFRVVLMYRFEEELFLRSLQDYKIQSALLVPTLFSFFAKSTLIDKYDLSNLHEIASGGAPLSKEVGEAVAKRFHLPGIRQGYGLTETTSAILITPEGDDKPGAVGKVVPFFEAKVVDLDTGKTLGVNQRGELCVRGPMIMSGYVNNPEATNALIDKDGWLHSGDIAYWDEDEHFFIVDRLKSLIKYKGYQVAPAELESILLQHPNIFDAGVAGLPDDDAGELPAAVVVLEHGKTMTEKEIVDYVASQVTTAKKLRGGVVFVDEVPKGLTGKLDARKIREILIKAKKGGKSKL
# Chain of Estrogen receptor (Homo sapiens) (P03372 whole entry, looked up, the tested form may be a part): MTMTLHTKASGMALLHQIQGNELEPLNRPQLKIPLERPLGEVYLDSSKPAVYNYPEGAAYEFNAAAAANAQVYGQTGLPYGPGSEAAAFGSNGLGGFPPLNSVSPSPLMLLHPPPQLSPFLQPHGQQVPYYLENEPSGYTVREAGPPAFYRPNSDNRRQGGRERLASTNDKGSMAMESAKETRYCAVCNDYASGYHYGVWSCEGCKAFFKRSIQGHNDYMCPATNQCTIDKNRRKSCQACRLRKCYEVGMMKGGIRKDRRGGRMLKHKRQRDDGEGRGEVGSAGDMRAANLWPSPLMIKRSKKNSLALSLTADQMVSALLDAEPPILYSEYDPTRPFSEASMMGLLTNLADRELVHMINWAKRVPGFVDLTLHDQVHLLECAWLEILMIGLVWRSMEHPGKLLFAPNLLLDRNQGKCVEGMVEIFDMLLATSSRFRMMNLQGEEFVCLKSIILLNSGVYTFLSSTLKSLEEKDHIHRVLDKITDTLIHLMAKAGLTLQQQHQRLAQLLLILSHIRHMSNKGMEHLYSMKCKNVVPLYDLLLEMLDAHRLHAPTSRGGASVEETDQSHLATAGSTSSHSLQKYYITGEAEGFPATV
# Chain of chicken Estrogen Receptor (ESR1), ESR1 (gene 396099) (P06212 whole entry, looked up, the tested form may be a part): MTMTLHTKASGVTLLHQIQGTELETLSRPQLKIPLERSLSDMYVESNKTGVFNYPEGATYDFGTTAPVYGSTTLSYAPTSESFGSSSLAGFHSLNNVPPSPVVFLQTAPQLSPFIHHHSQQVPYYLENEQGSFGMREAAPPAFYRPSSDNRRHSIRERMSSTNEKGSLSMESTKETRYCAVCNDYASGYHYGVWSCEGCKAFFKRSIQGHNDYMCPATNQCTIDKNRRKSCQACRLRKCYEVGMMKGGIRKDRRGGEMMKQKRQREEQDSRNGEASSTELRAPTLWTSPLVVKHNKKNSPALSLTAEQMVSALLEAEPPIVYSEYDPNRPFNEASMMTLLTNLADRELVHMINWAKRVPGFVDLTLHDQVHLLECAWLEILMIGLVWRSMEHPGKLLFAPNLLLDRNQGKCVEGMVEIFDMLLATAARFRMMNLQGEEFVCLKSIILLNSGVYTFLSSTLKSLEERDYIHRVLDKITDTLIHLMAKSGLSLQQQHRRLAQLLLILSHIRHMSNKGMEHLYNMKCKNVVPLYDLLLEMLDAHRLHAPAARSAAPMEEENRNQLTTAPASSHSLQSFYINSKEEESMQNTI
# Chain of zebrafish Estrogen Receptor (ESR1), esr1 (gene 259252) (P57717 whole entry, looked up, the tested form may be a part): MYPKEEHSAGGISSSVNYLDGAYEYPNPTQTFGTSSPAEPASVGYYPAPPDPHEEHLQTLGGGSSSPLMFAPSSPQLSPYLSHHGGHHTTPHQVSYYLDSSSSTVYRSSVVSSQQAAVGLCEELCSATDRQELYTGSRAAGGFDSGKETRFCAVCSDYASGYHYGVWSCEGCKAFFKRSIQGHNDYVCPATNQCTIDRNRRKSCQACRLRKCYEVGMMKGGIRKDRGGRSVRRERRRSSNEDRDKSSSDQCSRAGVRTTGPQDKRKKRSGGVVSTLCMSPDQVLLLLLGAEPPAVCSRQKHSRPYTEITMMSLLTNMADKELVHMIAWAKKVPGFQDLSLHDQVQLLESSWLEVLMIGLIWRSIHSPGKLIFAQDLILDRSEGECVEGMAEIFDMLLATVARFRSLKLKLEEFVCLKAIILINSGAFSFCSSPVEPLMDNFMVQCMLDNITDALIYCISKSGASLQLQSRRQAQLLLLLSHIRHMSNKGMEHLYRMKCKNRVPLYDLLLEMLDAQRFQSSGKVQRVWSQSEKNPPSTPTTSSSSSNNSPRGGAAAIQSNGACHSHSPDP
smiles,measurement,setting,value
CC(C)C(=O)OCC(C)(C)C(OC(=O)C(C)C)C(C)C (stereo unspecified),AC50,[1],27.2 µM (active)
same,AC50,[2],75 µM (active)
same,AC50,[3],90.1 µM (active)
Sc1ccccc1,outcome,[4],inactive
same,outcome,[3],inactive
O=NN(c1ccccc1)c1ccccc1,outcome,[1],inactive
same,outcome,[3],inactive
Nn1cnnc1,outcome,[1],inactive
same,outcome,[3],inactive
O=C(NC(=O)c1cc(F)c(F)cc1Cl)Nc1cc(F)ccc1N1CCC(C(=O)O)CC1,outcome,[1],inactive
same,outcome,[3],inactive
O=C(O)C(F)(F)C(F)(F)C(F)(F)C(F)(F)C(F)(F)F,outcome,[1],inactive
same,outcome,[3],inactive
Cc1ccccc1O,outcome,[1],inactive
same,outcome,[3],inactive
CO/C=C(/C(=O)OC)c1ccccc1COc1cccc(C(F)(F)F)n1,AC50,[1],28.7 µM (active)
same,AC50,[3],50 µM (active)
c1ccc(-c2ccccc2)cc1,outcome,[1],inactive
same,outcome,[4],inactive
same,outcome,[2],inactive
same,outcome,[3],inactive
CCCCCCCCCC[N+](C)(C)CCCCCCCCCC,AC50,[1],39.7 µM (active)
same,outcome,[4],inactive
same,AC50,[3],6.84 µM (active)
CCCN(CCC)N=O,outcome,[1],inactive
same,outcome,[3],inactive
CN(C)c1nc(=O)n(C2CCCCC2)c(=O)n1C,outcome,[1],inactive
same,outcome,[3],inactive
COc1ccc(O)c(C(C)(C)C)c1,outcome,[1],inactive
same,outcome,[4],inactive
same,AC50,[3],71 µM (active)
ClC1=C(Cl)[C@]2(Cl)[C@@H]3[C@@H]4C[C@@H]([C@H]5O[C@@H]45)[C@@H]3[C@@]1(Cl)C2(Cl)Cl,outcome,[1],inactive
same,AC50,[3],50 µM (active)
CCCCCCCCCc1ccc(O)cc1,outcome,[1],inactive
same,outcome,[4],inactive
same,AC50,[3],19.1 µM (active)
ClC1=C(Cl)[C@]2(Cl)[C@@H]3[C@@H](Cl)[C@H]4O[C@H]4[C@@H]3C1(Cl)C2(Cl)Cl,outcome,[1],inactive
same,AC50,[3],68.9 µM (active)
C=CC(=O)NCNC(=O)C=C,outcome,[1],inactive
same,outcome,[3],inactive
CCOC(=O)C(O)(c1ccc(Cl)cc1)c1ccc(Cl)cc1,outcome,[1],inactive
same,AC50,[3],19.6 µM (active)
CN(C)CCO,outcome,[1],inactive
same,outcome,[2],inactive
same,outcome,[3],inactive
ClC(Cl)=C(c1ccc(Cl)cc1)c1ccc(Cl)cc1,outcome,[1],inactive
same,outcome,[5],inactive
same,outcome,[6],inactive
same,AC50,[7],5.92 µM (active)
same,AC50,[8],3.83 µM (active)
same,AC50,[2],29.6 µM (active)
same,AC50,[3],21.4 µM (active)
same,outcome,[9],inactive
same,AC50,[10],10 µM (active)
same,outcome,[11],inactive
same,AC50,[12],4.53 µM (active)
O=C(N[C@H]1CN2CCC1CC2)c1cc2ccoc2cn1,outcome,[1],inactive
same,outcome,[3],inactive
Cc1cccc([N+](=O)[O-])c1,outcome,[1],inactive
same,outcome,[3],inactive
OCC(O)CO,outcome,[3],inactive
O=C(O)C(F)(F)C(F)(F)C(F)(F)C(F)(F)C(F)(F)C(F)(F)C(F)(F)C(F)(F)F,outcome,[1],inactive
same,outcome,[4],inactive
same,AC50,[3],72 µM (active)
Clc1ccc(C(Cl)(Cl)Cl)cc1,outcome,[1],inactive
same,outcome,[4],inactive
same,outcome,[3],inactive
C1CC2OC2CC1C1CO1 (stereo unspecified),outcome,[1],inactive
same,outcome,[3],inactive
CC(C)(O)C(=O)Nc1ccc([N+](=O)[O-])c(C(F)(F)F)c1,AC50,[1],20.3 µM (active)
same,AC50,[7],15.4 µM (active)
same,outcome,[8],inactive
same,AC50,[2],84 µM (active)
same,AC50,[3],10.9 µM (active)
same,outcome,[10],inactive
same,outcome,[12],inactive
